Results filed as inconclusive are left out. Entries that show only a call come without a potency. Active and inactive are the calls of the source. The call rests on the fitted dose curve; in most records, active means well fitted cell-killing curve with a large enough effect; inconclusive means small, poorly fitted or top-dose-only effect, or effect the other way; inactive means flat fitted curve, though single readings scatter.

This test relates to HeLa. Description: Primary qHTS to identify gynecologic anti-cancer compounds using libraries of approved drugs and bioactive compounds (AID 1345084). Further: nearly all actives have a fitted effect of over 55% in size. As to conditions: Gynecologic cancer cell panel viability, ATPlite luminescence, 48 h; series mostly up to 57.5 µM. Summed up: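 Five-concentration response, 48 h; readout is ATP-driven luciferase luminescence.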
(qHTS replaces the single test concentration by a dilution series.)
Consider `COc1cccc([C@@]2(O)CCCC[C@@H]2CN(C)C)c1`, for which the Potency entry was “inactive”.

As to `C#C[C@]1(O)CC[C@H]2[C@@H]3CCC4=CC(=O)CC[C@]4(C)[C@H]3CC[C@@]21C`, the Potency result was “inactive”.

In the case of `COP(=S)(OC)Oc1ccc(S(=O)(=O)N(C)C)cc1`, the Potency entry is “inactive”.

As to `C[N+]1(CCF)[C@@H]2CC[C@H]1CC(OC(=O)C(O)(c1ccccc1)c1ccccc1)C2` (some centres undefined), the Potency entry is “inactive”.

Take `Nc1ccccc1`: the Potency entry was “inactive”.

As to `CN1C(=O)NC(=O)C(C)(C2=CCCCC2)C1=O` (centres undefined), the Potency entry was “inactive”.

In the case of `CCC1(CC)C(=O)C=CNC1=O`, the Potency entry was “inactive”.

`O=c1oc2ccccc2c(O)c1Cc1c(O)c2ccccc2oc1=O`: the Potency result is “inactive”.

For `COC(=O)[C@@H](N)CCCN/C(N)=N/[N+](=O)[O-]`, the Potency entry was “inactive”.

Turning to `Cc1ncsc1CCCl`, the Potency entry is “inactive”.

Turning to `COC(=O)C(Cl)C(=O)OC`, the Potency result was “inactive”.

With `CN(C)CCc1c[nH]c2cccc(OP(=O)(O)O)c12`, the Potency entry was “inactive”.

Turning to `O=[N+]([O-])O[C@H]1CO[C@H]2[C@@H]1OC[C@H]2O[N+](=O)[O-]`, the Potency result was “inactive”.

`CC(C)NC(C)C`: the Potency result was “inactive”.

For the molecule `O=C1OC(c2ccc(O)c(S(=O)(=O)O)c2)(c2ccc(O)c(S(=O)(=O)O)c2)c2c(Br)c(Br)c(Br)c(Br)c21`, the Potency entry was “inactive”.

Consider `CCC1(c2ccccc2)C(=O)N(COC)C(=O)N(COC)C1=O`, for which the Potency entry was “inactive”.

Turning to `CCOC(=O)CC(SP(=S)(OC)OC)C(=O)OCC` (centres undefined), the Potency entry is “inactive”.

For the molecule `CC(=O)OCC1=C(C(=O)O)N2C(=O)[C@@H](N)[C@H]2SC1`, the Potency result was “inactive”.

With `CC1(C)C(C=C(Cl)Cl)C1C(=O)OC(C#N)c1cccc(Oc2ccccc2)c1` (centres undefined), the Potency entry is “inactive”.

In the case of `O=C(N/N=C/c1ccc([N+](=O)[O-])o1)c1cc([N+](=O)[O-])cc([N+](=O)[O-])c1O`, the Potency result is “inactive”.

Take `CC(=O)NC1CCSC1=O` (centres undefined): the Potency entry was “inactive”.

`CCCCCCC(=O)CCCCCC/C=C/C[C@@H](O)[C@H](O)[C@@](N)(CO)C(=O)O`: the Potency entry is “inactive”.

For `CC(C)c1cccc(C(C)C)c1O`, the Potency result is “inactive”.

Take `COP(=S)(OC)Oc1cc(Cl)c(Cl)cc1Cl`: the Potency result is “inactive”.

Consider `O=c1[nH]oc2c1CCNC2`, for which the Potency result was “inactive”.

For `NCCc1ccc(O)cc1`, the Potency result was “inactive”.

On to `O=C1c2ccccc2C(=O)C1C(=O)C(c1ccccc1)c1ccccc1`, for which the Potency entry is “inactive”.

Take `NC1=NC(=O)C(c2ccccc2)O1` (centres undefined): the Potency result is “inactive”.

As to `C[C@@H](N)[C@@H](O)c1ccccc1`, the Potency result is “inactive”.

For `c1ccc2c(c1)sc1ccccc12`, the Potency result is “inactive”.

`CN1CC[C@]23c4c5ccc(O)c4O[C@H]2[C@@H](O)CC[C@H]3[C@H]1C5`: the Potency result was “inactive”.

Turning to `c1ccc(CN2CCNCC2)cc1`, the Potency result was “inactive”.

In the case of `CCC(C)(C)c1ccc(O)cc1`, the Potency entry was “inactive”.

On to `CNC(C)(C)Cc1ccccc1`, for which the Potency result was “inactive”.

The values are drawn from PubChem BioAssay (NCATS).
